# Screening data: PubChem, National Center for Advancing Translational Sciences (NCATS)
# The full list was thinned out, with hits kept by preference.
# Cycloheximide cs: counter-screen hit for Shiga toxin inhibitors, cycloheximide; cell reporter, cycloheximide protein synthesis inhibition counterscreen; hit rate 12% among 300,000; AID 2314; max response, %; in the data active means max response mostly above about 13%, no sharp cut-off; inactive means mostly below about 14%; further: read at 38.3 µM for the half of the compounds with a filed dose; 0% is about no effect
# TbPYK inhibitor: inhibitors of Trypanosoma brucei pyruvate kinase; hit rate 0.12% among 410,000; Potency, µM (top dose mostly 76.8 µM), inactives show at the top dose activity, negative = inhibition, actives largely listed as inhibitors; AID 624173; Q57TT1; TbPYK enzyme, Kinase-Glo Plus ATP luminescence, 45 min; further: potency means the concentration at half of the fitted maximal effect; on the % scale 0 is the no-effect control and ±100 the full control effect; nearly all actives have a fitted effect of over 50% in size
#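 TbPYK + substrate in 50 mM TEA pH 7.2, 100 mM KCl, 10 mM MgCl2, 0.05% BSA, 0.01% Tween-20; cpd pinned; ADP 130 uM final; 45 min RT; Kinase-Glo Plus 10 min; luminescence endpoint.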
# FBPA Giardia inh: Giardia lamblia aldolase inhibition. AID 2451. purified Giardia FBPA. A8B2U2. hit rate 0.71% among 290,000. Potency, µM (series often up to 59.6 µM), for inactives: top-dose activity, negative = inhibition, hits mostly inhibitors; further: potency means the concentration at half of the fitted maximal effect; on the % scale 0 is the no-effect control and ±100 the full control effect; nearly all actives have a fitted effect of over 55% in size
# Target sequence (A8B2U2 whole entry, looked up): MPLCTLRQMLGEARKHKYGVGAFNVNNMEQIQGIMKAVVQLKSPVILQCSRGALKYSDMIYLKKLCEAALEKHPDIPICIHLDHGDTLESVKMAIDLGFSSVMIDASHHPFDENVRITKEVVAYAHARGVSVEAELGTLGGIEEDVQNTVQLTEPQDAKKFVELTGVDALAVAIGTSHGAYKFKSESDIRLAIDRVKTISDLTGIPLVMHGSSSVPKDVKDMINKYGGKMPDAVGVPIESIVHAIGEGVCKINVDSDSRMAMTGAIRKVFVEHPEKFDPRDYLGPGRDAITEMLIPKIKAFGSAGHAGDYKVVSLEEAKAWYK
#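 Giardia FBPA (40 nM reagent) was preincubated 10 min at RT with compound (up to 57.5 uM final), then substrate plus GAPDH/TPI/NAD/arsenate coupling system with diaphorase/resazurin was added; resorufin fluorescence (525/598 nm) was read after 20 min.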
# Sm TGR inh: blocks Schistosoma mansoni thioredoxin glutathione reductase; purified TGR, DTNB reduction, TNB absorbance 405 nm; Potency, µM (highest dose often 114 µM), for inactives: at the top dose activity change, negative = inhibition, usual class: inhibitors; Q962Y6; AID 485364; hit rate 3% among 360,000; further: potency means the concentration at half of the fitted maximal effect; on the % scale 0 is the no-effect control and ±100 the full control effect; nearly all actives have a fitted effect of over 60% in size
#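 TGR 20 nM + NADPH 100 uM (dispensed conc.), cpd preinc 15 min RT; start with NADPH (500 uM addition) then DTNB (15 mM addition). Kinetic TNB absorbance, 405 nm filter. Four-parameter Hill fit across titration.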
# Shiga toxin inh: blocks Shiga toxin action in Vero cells | Vero cells, Shiga toxin protein synthesis inhibition reporter | inhibition, % at 38.7 µM | hit rate 9.2% among 290,000 | AID 2315; in the data active means inhibition mostly above about 28%, no sharp cut-off; inactive means mostly below about 43%; further: 0% is about no effect
# LmPK inhibitor: inhibitors of Leishmania mexicana pyruvate kinase | purified LmPK, Kinase-Glo ATP luminescence, 1 h | Potency, µM (series often up to 57.5 µM), without a hit: at the highest dose activity change, negative = inhibition, actives largely listed as inhibitors | hit rate 0.37% among 290,000 | AID 1721; further: potency means the concentration at half of the fitted maximal effect; on the % scale 0 is the no-effect control and ±100 the full control effect
#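 Purified LmPK (0.1 nM) converted ADP (0.1 mM) to ATP with PEP (0.5 mM) in imidazole buffer pH 7.2 with KCl and MgCl2, 1 h at room temperature. ATP was read by Kinase-Glo luminescence; data normalized to uninhibited and no-enzyme controls.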
# * = called active by the depositor; ? = inconclusive; · = no result shown; [ ] = remark or other dose. Unless noted, the call rests on the fitted dose curve; in most records, active means well fitted curve in the direction sought with a large enough effect; inconclusive means small, poorly fitted or top-dose-only effect, or another doubt; inactive means no such curve, though single readings can be large; an effect the other way counts as inactive or inconclusive.
SMILES,Cycloheximide cs,TbPYK inhibitor,FBPA Giardia inh,Sm TGR inh,Shiga toxin inh,LmPK inhibitor
COc1cccc(-c2nc(CS(=O)(=O)CC(=O)NCc3ccc(C)cc3)c(C)o2)c1,·,-3%,·,-21%,·,·
Cc1c(Cl)cccc1NC(=S)Nc1ccccn1,-3,1%,-1%,0%,7,-8%
COc1ccc(C(=O)N(C)Cc2ccc(C)o2)cc1OC1CCN(C(C)=O)CC1,-2,-7%,-3%,25µM*,-8,1%
CC(C)(C)c1ccc(Oc2nc3ccccn3c(=O)c2/C=C(\C#N)c2nc3ccccc3s2)cc1,·,-25%,·,3.2µM*,·,·
Cc1ccnc(N=Cc2nc(-c3ccccc3Br)oc2O)c1,27*,-17%,1%,-3%,118*,12%
CC1(C)Cc2c(sc(NC(=O)c3ccco3)c2C(=O)O)CO1,30*,1%,2%,1%,44,-16%
COc1ccc(NC(=O)/C=C/c2ccc3c(c2)OCO3)cc1,48*,-3%,-13%,·,78*,-1%
COc1ccc(C(=O)c2coc(-c3ccccc3C(=O)O)c2C(=O)O)cc1,5,-6%,15%,-2%,5,-3%
O=C(Nc1ccccc1F)Nc1ccc([N+](=O)[O-])cc1Cl,9.8*,-3%,-4%,10%,29*,-4%
CC(C)(C)c1ccc(C(=O)Nc2ncn[nH]2)cc1,33*,-2%,-11%,1%[57.1 µM],75*,-28%
COc1ccc(/C=N/NC(=O)c2ccn[nH]2)cc1Cn1cc([N+](=O)[O-])cn1,23*,5%,1%,6%,59*,-5%
CC1=NN(c2nc(-c3ccc(C)cc3)cs2)C(=O)C1N=Nc1ccccc1O (configuration not stated),43*,-7%,10%,1%,50*,-10%
Cc1csc(NC(=O)Cc2c[nH]c3ccccc23)n1,27,-8%,-8%,6%,72*,-2%
CCCCc1nc2sc3c(=O)n(N)cnc3c2c2c1CCC2,-4,7%,4%,32%,-3,-2%
Cc1ccccc1NC(=O)/C(C#N)=C/c1ccc(-c2ccc(Cl)c(C(=O)O)c2)o1,12*,4%,14%,8%,15,6%
O=C1c2nccnc2C(=O)N1c1ccc(F)cc1,14,2%,6%,4%,-7,1%
Cc1cc(Cl)ccc1OCC(=O)Nc1c(Cl)ccc2nsnc12,·,0%,·,-2%,·,·
CCOC(=O)Cc1nnc(-c2ccccc2)o1,22*,0%,2%,0%,36,3%
COc1ccccc1N=Nc1ccc(O)c2ncccc12,62*,-14%,?,-35%,90*,-1%
COCCOc1ccc(C(F)(F)F)cc1Nc1nc2ccccc2o1,30*,?,-9%,10%,100*,-3%
O=C1Nc2ccccc2SC1=Cc1ccccc1,·,-7%,·,·,·,·
COC(=O)c1cc(S(=O)(=O)C(C)C)c(S(C)=O)s1 (configuration not stated),14*,3%,4%,35µM*,27,2%
CN(Cc1ccccc1)S(=O)(=O)c1ccc(Cl)c(C(=O)OCC(N)=O)c1,20*,0%,7%,0%,37*,1%
CCCc1cc(C(=O)NCc2ccc(OC)cc2)no1,21*,4%,-1%,12%,77*,-11%
O=C(CCCN1C(=O)c2ccccc2C1=O)N1CCC(c2ccccc2)C1 (configuration not stated),-2,·,1%,-12%,-22,3%
SMILES,Cycloheximide cs,TbPYK inhibitor,FBPA Giardia inh,Sm TGR inh,Shiga toxin inh,LmPK inhibitor
Cc1c(NC(=O)C(C)OC(=O)/C=C/c2ccc3c(c2)OCO3)c(=O)n(-c2ccccc2)n1C (configuration not stated),37*,-16%,3%,8%,89*,0%
CC(=O)c1cccc(NC(=O)CCS(=O)(=O)c2ccc3c(c2)n(C)c(=O)c(=O)n3C)c1,·,6%,·,?,·,·
Cc1cc(Br)ccc1NC(=O)c1cn(C2CCCC2)c(=O)c2c1c1ccccc1n2C,·,-1%,·,8%,·,·
O=C(Cc1cccs1)NCc1cccc(Br)c1,29*,9%,?,2%,66*,2%
O=[N+]([O-])c1ccc2cn(-c3ccccc3)nc2c1,54*,-7%,-5%,1%,52*,-10%
N/C(=N\N=C\c1ccc(O)c(O)c1)c1nonc1N,43*,2%,2%,-2%,67*,?
COc1cccc(CN(C)Cc2cc(=O)oc3c(C)c(C)ccc23)c1,16*,30%,7%,-4%,3,-3%
CC(C)(C)C1CCC(=NNC(=O)c2ccco2)CC1 (configuration not stated),70*,2%,·,-4%,175*,-3%
Cc1cc(C)n(-c2ccc(C(=O)Nc3nc4ccccc4s3)cc2)n1,20*,1%,4%,-29%,26,1%
Cn1c(NCc2cc(Br)ccc2O)nc2ccccc21,27*,-4%,5%,0%,66*,1%
CCOc1ccccc1NC(=O)CCS(=O)(=O)c1ccc2c(c1)oc(=O)n2C,·,10%,·,-4%,·,·
COc1ccc(NC(=O)O/N=C/c2c(C)nn(C(C)(C)C)c2C)cc1,29*,2%,-18%,4%,45,0%
COc1cc(C2C=C(C(=O)O)Nc3ncnn32)ccc1O (configuration not stated),·,4%,·,2%,·,·
Cc1ccc(NC(=O)c2cc3c(=O)oc4ccc(C)cc4c3s2)nc1,-1,·,8%,8%,-5,1%
CCOC(=O)C(C)Sc1nc(-c2ccco2)cc(C(F)(F)F)c1C#N (configuration not stated),2,-2%,-2%,22µM*,-7,7%
O=C(O)c1cc(-c2ccc(/C=N/Nc3ccc(Cl)cc3)o2)ccc1Cl,2,0%,-8%,?,14,7%
CN1C(=O)C(Cc2ccsc2)C(=O)N(C)C1=O,-2,?,?,5µM*,13,2%
Cc1cc(C)nc(NC(=O)Nc2ccc(F)cc2F)n1,13*,2%,-2%,3%,17,0%
COc1ccc(N=Cc2[nH]c3ccccc3c2O)cc1,31*,-26%,14µM*,?,42*,3%
O=C(Cn1ncc2c1-c1ccccc1OC2)N(Cc1ccco1)C1CCCCC1,-3,-5%,6%,?,-9,-1%
CCOC(=O)c1ccc(OC(=O)c2cn(-c3ccc(C)cc3)c(=O)c3ccccc23)cc1,·,-9%,·,-10%,·,·
OCCCc1n[nH]c(=S)n1-c1ccccc1,-2,-2%,-26%,45µM*,-5,5%
CCc1ccc(Sc2cc(C(=O)O)c3ccccc3n2)cc1,·,4%,·,7%,·,·
COc1ccccc1CNC(=O)c1cc(S(=O)(=O)N2CCCCCC2)cn1C,·,0%,·,2%,·,·
Cc1ccc(C(=O)CNc2ccc(C)c(Cl)c2)cc1,27*,-19%,-8%,1%,20,-1%
